MITF inh: inhibitors of human MITF. O75030. AlphaScreen MITF homodimerization, bead proximity signal. inhibition, % at 2.6 µM. 650,000 tested, 0.91% active. AID 1259374; in the data active means inhibition above about 50%;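 further: 0% = vehicle wells with protein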
Target sequence (O75030 whole entry, looked up): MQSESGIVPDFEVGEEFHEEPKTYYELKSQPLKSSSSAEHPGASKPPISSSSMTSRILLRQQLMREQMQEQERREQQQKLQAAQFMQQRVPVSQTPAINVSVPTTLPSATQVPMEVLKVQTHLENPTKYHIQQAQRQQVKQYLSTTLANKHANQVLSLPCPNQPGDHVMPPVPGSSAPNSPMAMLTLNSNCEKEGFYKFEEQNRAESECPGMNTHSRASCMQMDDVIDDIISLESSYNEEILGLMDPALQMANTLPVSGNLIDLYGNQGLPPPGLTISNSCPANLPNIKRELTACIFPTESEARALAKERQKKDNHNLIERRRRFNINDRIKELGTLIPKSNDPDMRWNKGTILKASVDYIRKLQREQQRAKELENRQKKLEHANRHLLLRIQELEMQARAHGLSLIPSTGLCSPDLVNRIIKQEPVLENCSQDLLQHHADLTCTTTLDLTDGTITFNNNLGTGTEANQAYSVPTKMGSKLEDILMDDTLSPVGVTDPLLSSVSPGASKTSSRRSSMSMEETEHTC
GPR151 ag: activators of human GPR151; PathHunter beta-arrestin GPR151 cells, luminescence; activation, % at 11.2 µM; 650,000 tested, 1% active; AID 1508602; in the data active means activation above about 4.9%;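 further: 0% = median of compound wells and 100% = cells with positive control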
TEAD-YAP block: TEAD-YAP interaction inhibition. HEK-TIYL cells, TEAD-Gal4/YAP UAS-luciferase luminescence. inhibition, % at 9.12 µM. 640,000 tested, 1.4% active. AID 1259422; in the data active means inhibition above about 32%;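 further: 0% = median of test compound wells and 100% = reference inhibitor wells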
FBW7 act: activators of human E3 ligase FBW7 | normalized activity (activation), % at 26.1 µM | Q969H0 | 650,000 tested, 0.13% active | AlphaScreen FBW7–phospho-cyclin E peptide binding, activator screen | AID 1259310; in the data active means normalized activity above about 1.9%;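 further: purified mutant Fbw7 with reduced substrate affinity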
MITF inh conf: confirmation of human MITF inhibitors; AlphaScreen MITF homodimerization, biotin/His-MITF beads; inhibition, % at 2.6 µM; shares compounds with MITF inh; 4,700 tested, 16% active;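 active means inhibition above a cutoff derived from the DMSO control wells, cut at about 28% in these data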;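 further: 0% = MITF dimer wells with DMSO only; inhibitors lower the bead chemiluminescence by keeping MITF from dimerizing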
AlphaScreen DR: optically interferes with AlphaScreen signal in dose response. shares compounds with MITF inh. AlphaScreen optical interference counterscreen, cell-free. IC50, µM. 480 tested, 6% active; call rule not given here
AS interf ctr: optically interferes with AlphaScreen signal; AID 1259376; shares compounds with MITF inh; inhibition, % at 2.6 µM; 4,700 tested, 7.6% active; LysRS AlphaScreen counterscreen, signal interference, triplicate;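 active means inhibition above a cutoff derived from the DMSO control wells, cut at about 30% in these data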
An asterisk follows results filed as active; · = no result given. Sampled rows, rich in hits. Any-hit rate of the full collection: about 3.5%.

SMILES | MITF inh | GPR151 ag | TEAD-YAP block | FBW7 act | MITF inh conf | AS interf ctr | others
Cc1ccc(CC(=O)Nc2nc3c(s2)CCCC3)cc1 | -9 | 0 | 26 | 0 | · | ·
CCOc1ccc(C2C(C(=O)OC3CCCCC3)=C(C)NC3=C2C(=O)CCC3)cc1OC (configuration not stated) | -7 | 1 | 4 | 0 | · | ·
CCOC(=O)C1CCCN(C(=O)c2ccc3c(=O)n(CCN(CC)CC)c(=S)[nH]c3c2)C1 (configuration not stated) | -12 | 2 | 5 | 0 | · | ·
NC(=O)NC(=O)COC(=O)c1oc2ccccc2c1COc1ccccc1 | -4 | 0 | 5 | 0 | · | ·
O=C(Cc1ccccc1)N1CCC(N2CCN(Cc3ccccc3)CC2)CC1 | 66* | 1 | 6 | 0 | 2 | 9
O=c1[nH]c(=S)n(-c2ccccc2)c(O)c1/C=C1\C=CC=N1 | -7 | 0 | -8 | 0 | · | ·
CCOC(=O)c1c(C)oc(NC(=O)c2ccc([N+](=O)[O-])cc2Cl)c1C#N | 54* | 1 | 2 | 0 | 8 | 13
CC(C)NC(=O)c1ccc2c(=O)n(CCC3=CCCCC3)c(=S)[nH]c2c1 | 84* | -1 | 5 | 0 | 0 | -2
COc1cc(C2C(C(=O)OC(C)C)=C(C)NC3=C2C(=O)CC(c2ccccc2)C3)ccc1OCc1ccccc1 (configuration not stated) | 64* | 0 | 5 | 0 | 10 | 17
CCOC(=O)C1=C(C)N(C)C(C)=C(C(=O)OCC)C1c1cccc([N+](=O)[O-])c1 | 10 | 0 | 2 | 0 | · | ·
COc1cccc(CN2CCC(N3CCN(c4ccccc4OC)CC3)CC2)c1 | 56* | -3 | 3 | 0 | -4 | -3
Cc1cccc(CN2CCN3C(=O)[C@H](CCCCN)NC(=O)[C@H]3C2)c1 | 13 | 1 | -5 | 1 | · | ·
COc1cc(-c2nnc(SCC(=O)c3c[nH]c4ccccc34)o2)cc(OC)c1OC | 2 | -1 | 17 | 0 | · | ·
CCN(CC)CCNS(=O)(=O)c1ccc2[nH]cc(C(=O)O)c(=O)c2c1 | 52* | 0 | 2 | 0 | 5 | 5
CCCN(CCC)S(=O)(=O)c1ccc(OCC)c2ccccc12 | 65* | 0 | 7 | 1 | 1 | 10
Nc1n[nH]c(C(=O)N/N=C/c2cccs2)n1 | 77* | 1 | -4 | 0 | 51* | 95*
Cc1cc(C(C)(C)C)ccc1OCCOCCN(C)C | 72* | 2 | 12 | 0 | -2 | -7
Cc1ccc(-c2nc(C#N)c(N3CCN(C(=O)c4ccc(Cl)cc4)CC3)o2)cc1 | 68* | 3 | -5 | 0 | -11 | -2
Cc1nc(C)n(-c2ccc(Nc3nccc(NCc4ccccc4)n3)cc2)n1 | -7 | 2 | 31 | 0 | · | ·
Cc1ncc(CO)c(/C=N/NC(=S)Nc2ccc(Cl)cc2)c1O | 64* | 0 | 9 | 0 | -15 | 21
Cc1ccc(C(C)(C)C)c(OCCCn2ccnc2)c1 | 22 | -1 | -14 | 0 | · | ·
O=C(N/N=C/c1ccccc1O)c1ccccc1[N+](=O)[O-] | 14 | 1 | 4 | -1 | · | ·
COc1ccc(Br)cc1/C=N/NC(=O)CNc1ccccc1C | -7 | 0 | -4 | 0 | · | ·
O=C(NC1CCCCC1)C(=S)NC1CCCC1 | 10 | -1 | -55 | 1 | · | ·
Clc1ccc(-c2nnc3n2N=C(c2ccccc2)CS3)cc1 | 6 | -1 | 3 | 0 | · | ·
SMILES | MITF inh | GPR151 ag | TEAD-YAP block | FBW7 act | MITF inh conf | AS interf ctr | others
O=S(=O)(c1ccccc1)N1CCN(CC2CC=CCC2)CC1 (configuration not stated) | 52* | 0 | 2 | 0 | -1 | 1
Cc1ccccc1CSCC1Nc2ccc(C(=O)NCc3ccccc3Cl)cc2NC1=O (configuration not stated) | 5 | 0 | -16 | 0 | · | ·
CCOC(=O)c1sc(NC(=O)CN2C(C)CCCC2C)c(C(=O)OCC)c1C (configuration not stated) | 58* | 2 | -3 | 0 | -5 | 3
Clc1cccc(Cl)c1OCCCCn1ccnc1 | 52* | 1 | 0 | 0 | 5 | 5
Cc1ccccc1NCc1ccc(O)c2ncccc12 | 68* | 1 | 17 | -2 | 62* | 97*
NC(=O)c1ccc(-n2c(CCC(=O)O)ccc2-c2ccccc2)cc1 | 7 | 3 | -1 | 0 | · | ·
COc1ccc(/C=N/N=C2\NC(=O)C(CC(=O)Nc3ccc(C)cc3)S2)cc1 (configuration not stated) | 73* | 0 | 3 | 0 | 6 | -4
CCN1CCN(CC(=O)c2ccc(OC(F)F)cc2)CC1 | 78* | 1 | -1 | 0 | 9 | 18
COCCCNC(=O)CN(C)S(=O)(=O)c1ccc(Br)cc1 | 7 | -2 | 0 | 0 | · | ·
Nc1cc(C(=O)Nc2ccc3ccccc3c2O)ccc1Cl | 8 | -1 | -68 | 1 | · | ·
Cc1ccc(C(=O)Nc2ccccc2C#N)c(Cl)c1 | 63* | 0 | -32 | 1 | 5 | 7
O=C1OC(c2ccccc2)=N/C1=C/c1cc2ccccc2nc1N1CCOCC1 | 56* | -1 | 2 | 0 | 6 | 13
O=C(C1c2ccccc2Oc2ccccc21)N1CCCC(c2nc(-c3cccnc3)n[nH]2)C1 (configuration not stated) | 62* | 0 | -1 | 0 | 7 | 14
O=C(CN1CCN(c2ccccn2)CC1)N(Cc1ccccc1)Cc1ccccc1 | 91* | 1 | -1 | 0 | 10 | 13
COc1ccc(NC(=O)CN(C)C(C)C(=O)N2CCCCC2)cc1 (configuration not stated) | 66* | 2 | 0 | 0 | -3 | 12
CN1C(=O)c2ccccc2C(C(=O)NC2CCCCCC2)C1c1cccs1 (configuration not stated) | 11 | 0 | -14 | 0 | · | ·
COCCNC(=O)c1cc(C)nn1-c1ccccc1 | 1 | 2 | 5 | 0 | · | ·
COc1ccc(C(=O)Oc2ccc(/C=C3/N=C(c4ccc(Cl)cc4)OC3=O)cc2)cc1 | 5 | 0 | -1 | 0 | · | ·
COC(=O)c1cc(S(=O)(=O)Nc2ccc(Cl)cc2)c[nH]1 | 20 | 2 | -1 | 0 | · | ·
O=C1OC(c2ccc(Cl)cc2)=N/C1=C\c1ccc(OCc2ccccc2)cc1 | 8 | 1 | -11 | 0 | · | ·
CC1=CC(C)(C)N(S(C)(=O)=O)c2ccc(OS(C)(=O)=O)cc21 | 7 | 1 | 1 | 0 | · | ·
Cc1ccnc(NC(=O)Cn2ncc3c2-c2cc(C)ccc2OC3)c1 | -6 | 0 | -1 | 0 | · | ·

Assay outcomes as filed in PubChem.
